{"source": "PubChem BioAssay (NCI)", "key": {"[1]": {"experiment": "NCI Yeast Anticancer Drug Screen. Data for the rad52 strain (AID 147);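 further: 0% = growth of vehicle-treated control cultures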", "details": "S. cerevisiae rad52 mutant growth inhibition, stronger effect = higher value", "method_in_brief": "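Inhibition of yeast growth, referenced to vehicle controls, was the measured output for a strain with defective DNA damage repair.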"}, "[2]": {"experiment": "NCI Yeast Anticancer Drug Screen. Data for the wt1 strain (AID 149);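 further: 0% = growth of vehicle-treated wt1 cultures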", "details": "S. cerevisiae wt1 strain (SPY 50644) growth inhibition, stronger effect = higher value", "method_in_brief": "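The wt1 strain was treated with compounds, and growth was compared with vehicle-treated cultures to give inhibition.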"}, "[3]": {"experiment": "NCI Yeast Anticancer Drug Screen. Data for the rad50EPP+ strain (AID 151);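 further: 0% = growth of vehicle-treated control cultures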", "details": "S. cerevisiae rad50 mutant strain, stronger effect = higher value", "method_in_brief": "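Genetically defined yeast (rad50EPP+, DNA damage repair alteration) is grown with compound, and inhibition of growth is expressed relative to vehicle-treated controls.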"}, "[4]": {"experiment": "NCI Yeast Anticancer Drug Screen. Data for the rad50 strain (AID 155);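 further: 0% = growth of vehicle-only cultures of the same strain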", "details": "S. cerevisiae rad50 strain growth inhibition, stronger effect = higher value", "method_in_brief": "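Cells are treated with compound, grown, and their growth is then scored against vehicle-only cultures of the same repair-deficient yeast strain.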"}, "[5]": {"experiment": "NCI Yeast Anticancer Drug Screen. Data for the mec2-1 strain (AID 157)", "details": "S. cerevisiae mec2-1 strain, stronger effect = higher value", "method_in_brief": "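Each compound was tested on mec2-1 yeast, a strain altered in DNA damage repair or cell cycle control. Growth inhibition is reported relative to vehicle.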"}, "[6]": {"experiment": "NCI Yeast Anticancer Drug Screen. Data for the rad14 strain (AID 159);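 further: 0% = growth of vehicle-treated control cultures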", "details": "S. cerevisiae rad14 strain growth inhibition, stronger effect = higher value", "method_in_brief": "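Readout: yeast growth inhibition, referenced to vehicle-only cultures. Strain bears a defined alteration in DNA damage repair.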"}, "[7]": {"experiment": "NCI Yeast Anticancer Drug Screen. Data for the sgs1 mgt1 strain (AID 161);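 further: 0% = growth of cultures given vehicle only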", "details": "S. cerevisiae sgs1 mgt1 strain, stronger effect = higher value", "method_in_brief": "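Test agents were incubated with a DNA-repair-mutant yeast strain. Growth was then read and compared against vehicle-treated controls.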"}, "[8]": {"experiment": "NCI Yeast Anticancer Drug Screen. Data for the CLN2oe strain (AID 163);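 further: 0% = growth of vehicle-only control cultures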", "details": "S. cerevisiae CLN2oe strain, stronger effect = higher value", "method_in_brief": "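First, the altered yeast strain was treated with each compound; second, its growth was measured; finally, inhibition was derived by comparison with vehicle controls.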"}, "[9]": {"experiment": "NCI Yeast Anticancer Drug Screen. Data for the cln2 rad14 strain (AID 165);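 further: 0% = growth equal to vehicle treated cultures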", "details": "S. cerevisiae cln2 rad14 strain, stronger effect = higher value", "method_in_brief": "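Test compounds were added to cln2 rad14 yeast cultures; inhibition of growth was then determined by comparison with vehicle treatment.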"}, "[10]": {"experiment": "NCI Yeast Anticancer Drug Screen. Data for the bub3 strain (AID 167)", "details": "S. cerevisiae bub3 mutant strain, stronger effect = higher value", "method_in_brief": "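Part of a panel of yeast mutants defective in DNA damage repair or cell cycle regulation. Each strain is grown with compound, and inhibition is calculated relative to solvent-treated cultures.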"}, "[11]": {"experiment": "NCI Yeast Anticancer Drug Screen. Data for the wt2 strain (AID 169);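 further: 0% = growth of vehicle-treated yeast cultures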", "details": "S. cerevisiae wt2 strain growth inhibition, stronger effect = higher value", "method_in_brief": "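The panel's yeast strains carry defined changes in DNA repair or cell cycle genes. Each strain is grown with compound, and growth loss is scored relative to vehicle.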"}, "[12]": {"experiment": "NCI Yeast Anticancer Drug Screen. Data for the mlh1 strain (AID 171);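 further: 0% = growth of vehicle-treated control cultures of the same strain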", "details": "S. cerevisiae mlh1 strain growth inhibition, stronger effect = higher value", "method_in_brief": "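Inhibition values reflect reduced yeast growth in the presence of compound, referenced to vehicle controls, using a strain chosen for its alteration in DNA repair or cell cycle control.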"}, "[13]": {"experiment": "NCI Yeast Anticancer Drug Screen. Data for the sgs1 strain (AID 173);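 further: 0% = growth of vehicle-only control cultures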", "details": "S. cerevisiae sgs1 mutant, stronger effect = higher value", "method_in_brief": "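Vehicle-treated cultures served as reference for growth inhibition of a yeast strain altered in DNA damage repair or cell cycle control after compound exposure.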"}, "[14]": {"experiment": "NCI Yeast Anticancer Drug Screen. Data for the mlh1 rad18 strain (AID 175)", "details": "S. cerevisiae mlh1 rad18 strain growth inhibition, stronger effect = higher value", "method_in_brief": "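Inhibition values reflect reduced growth of mutant yeast versus vehicle-treated controls following compound exposure; the mutations affect DNA damage repair.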"}, "[15]": {"experiment": "NCI Yeast Anticancer Drug Screen. Data for the rad18 strain (AID 177)", "details": "S. cerevisiae rad18 mutant growth inhibition, stronger effect = higher value", "method_in_brief": "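Steps: expose repair-mutant yeast to compound; measure growth; express as inhibition relative to vehicle control.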"}, "[16]": {"details": "at 5.0 µM (retest, dose inferred, filed as 0.5)"}, "[17]": {"details": "at 50.0 µM (retest, dose inferred, filed as 5.0)"}}, "note": "About 79,000 compounds went through this panel and 15% of them were active in at least one assay; those are over-represented in the sample as a whole. Values without a mark were called inactive. The source made the active and inactive calls. No stated cut-off is given here; in the data, active means growth inhibition above about 70%; inactive means the rest.", "data": [{"compound": "Cc1ccc(S(=O)(=O)Nc2ccc3c(c2)C(O)c2ccccc2-3)cc1", "note": "(stereo not drawn)", "values": [{"measurement": "growth inhibition", "setting": "[1]; at 1.2 µM", "result": -2, "unit": "%"}, {"measurement": "growth inhibition", "setting": "[1]; at 3.7 µM", "result": -1, "unit": "%"}, {"measurement": "growth inhibition", "setting": "[1]; at 11.0 µM", "result": 9, "unit": "%"}, {"measurement": "growth inhibition", "setting": "[1]; at 33.0 µM", "result": "71% (active)"}, {"measurement": "growth inhibition", "setting": "[1]; at 100.0 µM", "result": 59, "unit": "%"}, {"measurement": "growth inhibition", "setting": "[2]; at 1.2 µM", "result": -3, "unit": "%"}, {"measurement": "growth inhibition", "setting": "[2]; at 3.7 µM", "result": -7, "unit": "%"}, {"measurement": "growth inhibition", "setting": "[2]; at 11.0 µM", "result": -7, "unit": "%"}, {"measurement": "growth inhibition", "setting": "[2]; at 33.0 µM", "result": 22, "unit": "%"}, {"measurement": "growth inhibition", "setting": "[2]; at 100.0 µM", "result": 27, "unit": "%"}, {"measurement": "growth inhibition", "setting": "[3]; at 1.2 µM", "result": 4, "unit": "%"}, {"measurement": "growth inhibition", "setting": "[3]; at 3.7 µM", "result": 10, "unit": "%"}, {"measurement": "growth inhibition", "setting": "[3]; at 11.0 µM", "result": 31, "unit": "%"}, {"measurement": "growth inhibition", "setting": "[3]; at 33.0 µM", "result": 38, "unit": "%"}, {"measurement": "growth inhibition", "setting": "[3]; at 100.0 µM", "result": 22, "unit": "%"}, {"measurement": "growth inhibition", "setting": "[4]; at 1.2 µM", "result": -2, "unit": "%"}, {"measurement": "growth inhibition", "setting": "[4]; at 3.7 µM", "result": -3, "unit": "%"}, {"measurement": "growth inhibition", "setting": "[4]; [16]", "result": -4, "unit": "%"}, {"measurement": "growth inhibition", "setting": "[4]; at 11.0 µM", "result": 6, "unit": "%"}, {"measurement": "growth inhibition", "setting": "[4]; at 33.0 µM", "result": 48, "unit": "%"}, {"measurement": "growth inhibition", "setting": "[4]; [17]", "result": 10, "unit": "%"}, {"measurement": "growth inhibition", "setting": "[4]; at 50.0 µM", "result": "74.5% (active)"}, {"measurement": "growth inhibition", "setting": "[4]; at 100.0 µM", "result": 42, "unit": "%"}, {"measurement": "growth inhibition", "setting": "[5]; at 1.2 µM", "result": -5, "unit": "%"}, {"measurement": "growth inhibition", "setting": "[5]; at 3.7 µM", "result": -3, "unit": "%"}, {"measurement": "growth inhibition", "setting": "[5]; [16]", "result": -9, "unit": "%"}, {"measurement": "growth inhibition", "setting": "[5]; at 11.0 µM", "result": -5, "unit": "%"}, {"measurement": "growth inhibition", "setting": "[5]; at 33.0 µM", "result": 21, "unit": "%"}, {"measurement": "growth inhibition", "setting": "[5]; [17]", "result": 7, "unit": "%"}, {"measurement": "growth inhibition", "setting": "[5]; at 50.0 µM", "result": 23.1, "unit": "%"}, {"measurement": "growth inhibition", "setting": "[5]; at 100.0 µM", "result": 33, "unit": "%"}, {"measurement": "growth inhibition", "setting": "[6]; at 1.2 µM", "result": -2, "unit": "%"}, {"measurement": "growth inhibition", "setting": "[6]; at 3.7 µM", "result": -3, "unit": "%"}, {"measurement": "growth inhibition", "setting": "[6]; at 11.0 µM", "result": 4, "unit": "%"}, {"measurement": "growth inhibition", "setting": "[6]; at 33.0 µM", "result": 38, "unit": "%"}, {"measurement": "growth inhibition", "setting": "[6]; at 100.0 µM", "result": 23, "unit": "%"}, {"measurement": "growth inhibition", "setting": "[7]; [16]", "result": 0, "unit": "%"}, {"measurement": "growth inhibition", "setting": "[7]; [17]", "result": 5, "unit": "%"}, {"measurement": "growth inhibition", "setting": "[7]; at 50.0 µM", "result": "89.5% (active)"}, {"measurement": "growth inhibition", "setting": "[8]; at 1.2 µM", "result": -7, "unit": "%"}, {"measurement": "growth inhibition", "setting": "[8]; at 3.7 µM", "result": -10, "unit": "%"}, {"measurement": "growth inhibition", "setting": "[8]; at 11.0 µM", "result": -9, "unit": "%"}, {"measurement": "growth inhibition", "setting": "[8]; at 33.0 µM", "result": 30, "unit": "%"}, {"measurement": "growth inhibition", "setting": "[8]; at 100.0 µM", "result": 30, "unit": "%"}, {"measurement": "growth inhibition", "setting": "[9]; [16]", "result": -19, "unit": "%"}, {"measurement": "growth inhibition", "setting": "[9]; [17]", "result": 23, "unit": "%"}, {"measurement": "growth inhibition", "setting": "[9]; at 50.0 µM", "result": "79.4% (active)"}, {"measurement": "growth inhibition", "setting": "[10]; at 1.2 µM", "result": 0, "unit": "%"}, {"measurement": "growth inhibition", "setting": "[10]; at 3.7 µM", "result": 0, "unit": "%"}, {"measurement": "growth inhibition", "setting": "[10]; [16]", "result": -3, "unit": "%"}, {"measurement": "growth inhibition", "setting": "[10]; at 11.0 µM", "result": 2, "unit": "%"}, {"measurement": "growth inhibition", "setting": "[10]; at 33.0 µM", "result": 20, "unit": "%"}, {"measurement": "growth inhibition", "setting": "[10]; [17]", "result": 12, "unit": "%"}, {"measurement": "growth inhibition", "setting": "[10]; at 50.0 µM", "result": "83.3% (active)"}, {"measurement": "growth inhibition", "setting": "[10]; at 100.0 µM", "result": 23, "unit": "%"}, {"measurement": "growth inhibition", "setting": "[11]; at 1.2 µM", "result": -6, "unit": "%"}, {"measurement": "growth inhibition", "setting": "[11]; at 3.7 µM", "result": -7, "unit": "%"}, {"measurement": "growth inhibition", "setting": "[11]; at 11.0 µM", "result": -2, "unit": "%"}, {"measurement": "growth inhibition", "setting": "[11]; at 33.0 µM", "result": "75% (active)"}, {"measurement": "growth inhibition", "setting": "[11]; at 100.0 µM", "result": 43, "unit": "%"}, {"measurement": "growth inhibition", "setting": "[12]; at 1.2 µM", "result": -8, "unit": "%"}, {"measurement": "growth inhibition", "setting": "[12]; at 3.7 µM", "result": -6, "unit": "%"}, {"measurement": "growth inhibition", "setting": "[12]; at 11.0 µM", "result": 2, "unit": "%"}, {"measurement": "growth inhibition", "setting": "[12]; at 33.0 µM", "result": "80% (active)"}, {"measurement": "growth inhibition", "setting": "[12]; at 100.0 µM", "result": 33, "unit": "%"}, {"measurement": "growth inhibition", "setting": "[13]; at 1.2 µM", "result": -1, "unit": "%"}, {"measurement": "growth inhibition", "setting": "[13]; at 3.7 µM", "result": -1, "unit": "%"}, {"measurement": "growth inhibition", "setting": "[13]; at 11.0 µM", "result": 26, "unit": "%"}, {"measurement": "growth inhibition", "setting": "[13]; at 33.0 µM", "result": "86% (active)"}, {"measurement": "growth inhibition", "setting": "[13]; at 100.0 µM", "result": 57, "unit": "%"}, {"measurement": "growth inhibition", "setting": "[14]; [16]", "result": -6, "unit": "%"}, {"measurement": "growth inhibition", "setting": "[14]; [17]", "result": 40, "unit": "%"}, {"measurement": "growth inhibition", "setting": "[14]; at 50.0 µM", "result": "91% (active)"}, {"measurement": "growth inhibition", "setting": "[15]; at 1.2 µM", "result": -3, "unit": "%"}, {"measurement": "growth inhibition", "setting": "[15]; at 3.7 µM", "result": -4, "unit": "%"}, {"measurement": "growth inhibition", "setting": "[15]; at 11.0 µM", "result": -4, "unit": "%"}, {"measurement": "growth inhibition", "setting": "[15]; at 33.0 µM", "result": "73% (active)"}, {"measurement": "growth inhibition", "setting": "[15]; at 100.0 µM", "result": 51, "unit": "%"}]}]}
